Assay outcomes from PubChem BioAssay.
PKM2 inh: PKM2 (human) enzyme inhibition. actives 0.058% (n = 260,000). Potency, µM (highest dose often 57.5 µM), for the others: top-dose activity change, negative = inhibition, actives largely listed as inhibitors. purified PKM2, ATP generation, Kinase-Glo luminescence. AID 1634; also: potency is read from the fitted curve at half-maximal effect; nearly all actives have a fitted effect of over 60% in size
Target sequence (P14618 whole entry, looked up): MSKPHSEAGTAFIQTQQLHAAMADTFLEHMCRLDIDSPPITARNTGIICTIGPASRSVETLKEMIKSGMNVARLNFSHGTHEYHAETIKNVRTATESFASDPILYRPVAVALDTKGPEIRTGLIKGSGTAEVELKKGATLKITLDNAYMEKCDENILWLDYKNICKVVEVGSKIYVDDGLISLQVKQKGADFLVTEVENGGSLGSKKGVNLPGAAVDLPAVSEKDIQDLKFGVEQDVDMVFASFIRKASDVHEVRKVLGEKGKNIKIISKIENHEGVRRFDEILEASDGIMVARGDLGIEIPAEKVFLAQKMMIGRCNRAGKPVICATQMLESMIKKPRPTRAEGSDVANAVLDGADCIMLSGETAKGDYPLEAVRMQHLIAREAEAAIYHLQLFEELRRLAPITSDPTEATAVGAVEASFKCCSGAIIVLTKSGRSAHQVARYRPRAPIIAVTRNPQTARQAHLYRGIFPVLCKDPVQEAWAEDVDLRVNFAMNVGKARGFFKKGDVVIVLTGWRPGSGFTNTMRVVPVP
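Enzyme run at intermediate activity with final 0.1 mM ADP, 0.5 mM PEP (50 mM imidazole pH7.2, 50 mM KCl, 7 mM MgCl2), incubated 1 h at r.t. ATP formed read by Kinase-Glo luminescence, normalized to no-enzyme (full inhibition) and uninhibited wells.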
PKM2 inh CRC: PKM2 (human) inhibition, concentration-response confirmation | actives 50% (n = 55) | Potency, µM (top dose mostly 57.5 µM), without a hit: top-dose activity change, negative = inhibition, most hits filed as inhibitors | AID 2263 | shares compounds with PKM2 inh | purified hPK-M2, Kinase-Glo ATP luminescence, 1 h
PKM2 FLuc cs: counter-screen for pyruvate kinase M2 inhibitors: firefly luciferase inhibition. shares compounds with PKM2 inh. Kinase-Glo firefly luciferase, luminescence, 8 min. Potency, µM (top dose mostly 57.5 µM), for the others: at the highest dose activity, negative = inhibition, most hits filed as inhibitors. actives 30% (n = 55)
PKM2 inh LDH: confirmation of human pyruvate kinase M2 inhibitors, coupled readout; shares compounds with PKM2 inh; purified hPK-M2, LDH-coupled NADH fluorescence kinetic; Potency, µM (top dose mostly 57.5 µM), for the others: at the top dose activity change, negative = inhibition, most hits filed as inhibitors; 55 tested, under 10 active; AID 2267
Active calls of the source: *; u = inconclusive. Only a selection was taken, and hits are over-represented in it overall. Calls follow the shape of the dose curve; as a rule, active = well fitted curve in the direction sought with a large enough effect; inconclusive = small, poorly fitted or top-dose-only effect, or another doubt; inactive = no such curve, though single readings can be large; an effect the other way counts as inactive or inconclusive.

SMILES	PKM2 inh	others
CC(=NCc1ccco1)c1c(O)n(Cc2ccccc2)c(=O)[nH]c1=O	42.3%
O=c1c2ccccc2[se]n1-c1ccccc1	6.31µM*	PKM2 inh CRC=5.8µM*;PKM2 FLuc cs=20.6µM*;PKM2 inh LDH=u
O=C(CCNC(=O)N1C[C@H]2C[C@@H](C1)c1cccc(=O)n1C2)Nc1ccc(F)cc1	0.0%
COc1cc(/C=C2/C(=O)N(c3ccccc3)N=C2C)ccc1OS(=O)(=O)c1ccccc1	50.4%
O=C(COc1ccccc1)N1CCN(C2CC3CCC2C3)CC1 (stereo not drawn)	-2.2%
